Bioassay records from PubChem BioAssay.
Only some compounds are listed: those with a hit (about 1.3% of all), similar ones and a draw of the others.
LANA-H2B inh: blocks KSHV LANA binding to histone H2A/H2B; cell-free LANA-H2A/H2B peptide, fluorescence polarization; inhibition, % (no concentration beside the values); hit rate 0.6% among 320,000; AID 2629; in the data active = inhibition mostly above about 10%, no sharp cut-off; inactive = mostly below about 6.7%
cardiac RTF act: increases calcium sensitivity of human cardiac regulated thin filaments. P19429+P45379. IANBD-labeled TnC RTF fluorescence at EC20 calcium; 0% EC20 calcium, 100% full calcium. activation, % at 7.2 µM. hit rate 0.24% among 340,000. AID 493008;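 active = activation above the mean over all tested compounds plus 3 SD, cut at about 30% in these data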;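 also: rise in fluorescence read as greater calcium sensitivity of cardiac thin filaments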
eLon inh: inhibits E. coli Lon protease; P0A9M0; purified E. coli Lon protease, fluorescence polarization; inhibition, % at 7.94 µM; hit rate 0.42% among 360,000; AID 602123; in the data active = inhibition above about 13%, passing the limit was not always enough;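 also: 0% = enzyme with probe and DMSO and 100% = no enzyme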
Keap1 Nrf2 FP: inhibitors of human Keap1-Nrf2 protein-protein interaction; inhibition, % at 9.4 µM; Keap1 Kelch-Nrf2 peptide fluorescence polarization, 1536-well; Q14145; hit rate 0.15% among 340,000; AID 504523; in the data active = inhibition above about 12%;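 also: human Keap1 Kelch domain with fluorescein labeled Nrf2 9mer peptide probe; 0% = neutral control wells and 100% = peptide positive control; higher means more block of Keap1 binding to Nrf2 peptide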
Target sequence (Q14145 whole entry, looked up, the tested form may be a part): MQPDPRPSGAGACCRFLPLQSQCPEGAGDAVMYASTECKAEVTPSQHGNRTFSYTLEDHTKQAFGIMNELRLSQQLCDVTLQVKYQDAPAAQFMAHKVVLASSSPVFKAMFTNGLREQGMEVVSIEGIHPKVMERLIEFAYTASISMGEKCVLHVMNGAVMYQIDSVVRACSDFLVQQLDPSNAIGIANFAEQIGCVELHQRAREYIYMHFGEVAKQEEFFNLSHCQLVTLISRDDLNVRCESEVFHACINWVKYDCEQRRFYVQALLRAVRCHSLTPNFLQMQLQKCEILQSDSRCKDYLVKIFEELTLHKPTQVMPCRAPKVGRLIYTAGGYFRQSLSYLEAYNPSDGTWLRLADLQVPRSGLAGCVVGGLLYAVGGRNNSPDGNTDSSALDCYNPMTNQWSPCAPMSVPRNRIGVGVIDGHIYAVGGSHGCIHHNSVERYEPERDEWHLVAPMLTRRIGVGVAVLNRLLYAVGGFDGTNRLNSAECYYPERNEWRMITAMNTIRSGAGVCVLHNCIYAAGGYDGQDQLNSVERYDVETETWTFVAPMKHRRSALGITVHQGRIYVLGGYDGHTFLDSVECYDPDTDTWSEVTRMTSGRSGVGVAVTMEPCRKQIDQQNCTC
LANA DNA inh: inhibitors of KSHV LANA C-terminal domain DNA binding; MBP-C-LANA/FAM-LBS DNA binding, fluorescence polarization; inhibition, % at 9 µM; hit rate 0.078% among 340,000; AID 504423;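 active = highest replicate inhibition at or above 60% at 9 µM, even if other replicates fall short; inactive = all replicates below 60% inhibition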;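 also: 0% = neutral control wells and 100% = 4 µM acridine orange control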
RTF Ca sens inh: cardiac RTF calcium desensitization; P19429+P45379; IANBD-labeled cardiac RTF, Ca2+ fluorescence; inhibition, % at 7.15 µM; hit rate 0.12% among 340,000; AID 493244;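 active = inhibition above the mean inhibition of all tested compounds plus 3 SD, cut at about 17% in these data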;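 also: assay run at fixed EC70 calcium of 1.6 mM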
eLon confirm: E. coli Lon inhibition confirmation; purified E. coli Lon, fluorescence polarization; shares compounds with eLon inh; inhibition, % at 7.94 µM; hit rate 31% among 1,400; in the data active = inhibition above about 16%;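 also: 0% = enzyme with probe and DMSO and 100% = no enzyme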
An asterisk follows results filed as active.

How did Nn1c(-c2cccc(O)c2)nnc1-c1cccc(O)c1 do in these assays?
cardiac RTF act: -5; eLon inh: -8; Keap1 Nrf2 FP: -2; LANA DNA inh: 2; RTF Ca sens inh: 2

What do the screens show for `O=C(CSc1nc2ccccc2nc1N1CCCCC1)Nc1ccc(F)cc1`?
LANA-H2B inh: 2; cardiac RTF act: 0; eLon inh: -3; Keap1 Nrf2 FP: -4; LANA DNA inh: -1; RTF Ca sens inh: -1

What do the screens show for `Cc1cc(C)c(NC(=O)CSc2ccc3nnc(CCNC(=O)c4ccccc4)n3n2)c(C)c1`?
LANA-H2B inh: 1; cardiac RTF act: 1; eLon inh: 3; Keap1 Nrf2 FP: -4; LANA DNA inh: 1; RTF Ca sens inh: 0

How did COc1cccc(CN2CC(C(=O)N(C)Cc3nc4ccc(F)cc4[nH]3)CCC2=O)c1 (stereo unspecified) do in these assays?
cardiac RTF act: 5; eLon inh: 69*; Keap1 Nrf2 FP: 0; LANA DNA inh: -1; RTF Ca sens inh: 1; eLon confirm: -19

What do the screens show for `Cc1cc2nc3c(=O)n(CCc4ccccc4)c(=O)[nH]c3nc2cc1N`?
LANA-H2B inh: 16; cardiac RTF act: 516*; eLon inh: 166*; Keap1 Nrf2 FP: 11; LANA DNA inh: 35; RTF Ca sens inh: inactive; eLon confirm: 89*

How did Cc1nc2ccccc2c2c(N)cccc12 do in these assays?
cardiac RTF act: -3; eLon inh: -12; Keap1 Nrf2 FP: -6; LANA DNA inh: 0; RTF Ca sens inh: -1

What do the screens show for `NNC(=O)CNC(=O)C12CC3CC(CC(C3)C1)C2`?
LANA-H2B inh: -1; cardiac RTF act: 0; eLon inh: 17*; Keap1 Nrf2 FP: -5; LANA DNA inh: 1; RTF Ca sens inh: 1; eLon confirm: -7

Results for COc1ccc(OCCN2CCC(C(=O)NC(c3ccc(OC)cc3)c3ccccn3)CC2)cc1 (stereo unspecified) ?
eLon inh: -2

Results for COC(=O)c1cc2c(s1)-c1cc(F)ccc1OC2 ?
LANA-H2B inh: 0; cardiac RTF act: -4; eLon inh: 16*; Keap1 Nrf2 FP: -1; RTF Ca sens inh: 3; eLon confirm: -9

How did Cc1onc(NC(=O)NC(=O)c2c(Cl)cccc2Cl)c1Br do in these assays?
LANA-H2B inh: -1; cardiac RTF act: -5; eLon inh: -12; Keap1 Nrf2 FP: -4; LANA DNA inh: 0; RTF Ca sens inh: -4

What do the screens show for `COc1cccc2c1C(=O)c1c(O)c3c(c(O)c1C2=O)CC(O)(C(C)=O)CC3OC1CC(O)C(O)C(C)O1` (stereo unspecified)?
cardiac RTF act: 223*; eLon inh: active; Keap1 Nrf2 FP: 20*; LANA DNA inh: 110*; RTF Ca sens inh: -300; eLon confirm: active

Results for N#Cc1c(N)sc(=S)c2c1CCCC2 ?
LANA-H2B inh: -13; cardiac RTF act: 7; eLon inh: 16*; Keap1 Nrf2 FP: 0; LANA DNA inh: 5; RTF Ca sens inh: -8; eLon confirm: 13

Results for COc1ccc(C(NC(=O)CNC(C)=O)C(=O)Nc2ccc3c(c2)OCCO3)cc1 (stereo unspecified) ?
LANA-H2B inh: 1; cardiac RTF act: 0; eLon inh: 14*; Keap1 Nrf2 FP: -5; LANA DNA inh: 3; RTF Ca sens inh: -4; eLon confirm: -22

What do the screens show for `Cn1c(=O)c(C(=O)NNC(=O)c2ccccc2Br)c(O)c2ccccc21`?
LANA-H2B inh: -3; cardiac RTF act: 1; eLon inh: 3; Keap1 Nrf2 FP: 2; LANA DNA inh: -1; RTF Ca sens inh: 12

How did c1ccc2c(c1)CCN(C1=Nc3cccc4cccc1c34)C2 do in these assays?
cardiac RTF act: 0; eLon inh: 35*; Keap1 Nrf2 FP: 1; LANA DNA inh: 2; RTF Ca sens inh: -5; eLon confirm: 106*

What do the screens show for `Cc1ccc(C2C=C(c3ccccc3)Nc3ncnn32)cc1` (stereo unspecified)?
LANA-H2B inh: -3; cardiac RTF act: 0; eLon inh: 9; Keap1 Nrf2 FP: -1; LANA DNA inh: 5; RTF Ca sens inh: -15

What do the screens show for `COCCNC(=O)c1c[nH]c2ccc(S(=O)(=O)Nc3ccccc3F)cc2c1=O`?
LANA-H2B inh: -3; cardiac RTF act: -2; eLon inh: 18*; Keap1 Nrf2 FP: -1; LANA DNA inh: -1; RTF Ca sens inh: -1; eLon confirm: 9

How did Cc1cccc(NC(=S)N2CCN(S(=O)(=O)c3cccc(F)c3)CC2)c1 do in these assays?
LANA-H2B inh: 3; cardiac RTF act: 6; eLon inh: -2; Keap1 Nrf2 FP: 2; LANA DNA inh: -2; RTF Ca sens inh: 3

How did O=C1c2cccc3cccc(c23)C(=O)N1Cc1cccnc1 do in these assays?
LANA-H2B inh: -2; cardiac RTF act: -3; eLon inh: 0; Keap1 Nrf2 FP: 3; LANA DNA inh: -1; RTF Ca sens inh: -3

Results for Cn1nccc1C(=O)N(CCN1CCCCC1)CC1CCCN(C2CCCC2)C1 (stereo unspecified) ?
LANA-H2B inh: 3; cardiac RTF act: -5; eLon inh: -3; Keap1 Nrf2 FP: 3; LANA DNA inh: 2; RTF Ca sens inh: -3

Results for Cc1cc(S(=O)(=O)NCC(c2ccc(F)cc2)N2CCN(C)CC2)ccc1F (stereo unspecified) ?
LANA-H2B inh: 2; cardiac RTF act: -8; eLon inh: -1; Keap1 Nrf2 FP: 2; LANA DNA inh: 1; RTF Ca sens inh: 5

What do the screens show for `CCOC(=O)Cc1cc(=O)n2[nH]c(C(C)(C)C)cc2n1`?
LANA-H2B inh: 5; cardiac RTF act: 2; eLon inh: -7; Keap1 Nrf2 FP: 3; LANA DNA inh: -1; RTF Ca sens inh: -6

What do the screens show for `N#CC12COC3(CCCCC3C1(C#N)C#N)OC2=N` (stereo unspecified)?
LANA-H2B inh: 7; cardiac RTF act: 21; eLon inh: 46*; Keap1 Nrf2 FP: inconclusive; LANA DNA inh: 30; RTF Ca sens inh: -26; eLon confirm: -24

How did COc1ccc(NC(=O)Nc2sc(NS(=O)(=O)c3ccccc3)nc2C)cc1 do in these assays?
LANA-H2B inh: -2; cardiac RTF act: 13; eLon inh: 14*; Keap1 Nrf2 FP: -5; LANA DNA inh: 0; RTF Ca sens inh: 0; eLon confirm: -3

What do the screens show for `CCCCN1/C(=C/c2ccc3ccccc3[n+]2CC)Sc2ccccc21`?
eLon inh: -63; Keap1 Nrf2 FP: -8; LANA DNA inh: -24

Results for CC(=O)Nc1ccc(S(=O)(=O)N2CCN(c3ncccn3)CC2)cc1 ?
LANA-H2B inh: 2; cardiac RTF act: 3; eLon inh: -8; Keap1 Nrf2 FP: -2; LANA DNA inh: 0; RTF Ca sens inh: -1

Results for Cc1ccc(NC(=O)CSc2nnc(-c3ccncc3)n2C)cc1C ?
LANA-H2B inh: 2; cardiac RTF act: -1; eLon inh: 33*; Keap1 Nrf2 FP: 3; LANA DNA inh: 1; RTF Ca sens inh: -4; eLon confirm: -6
